Measured values reported in PubChem BioAssay AID1159580 (chemical genetic matrix, 2015).
Values joined by “and” are separate entries in the source; they are usually repeats but may differ in a detail not shown here. Identical values can stand only once. About 2,000 (36%) of roughly 5,500 compounds were called active. Inconclusive results (about 18%) are left out. Rule as the data show it: active = normalized growth mostly below about 0.91 (no sharp cut-off); inconclusive = no clear call, values can overlap the other calls; inactive = mostly above about 0.92. Some of the results follow.

Experiment: chemical genetic growth profiling, strain panel (AID 1159580);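 also: tested at 20 µM; growth read once vehicle control cultures reached saturation at 30 °C; 1 = growth at the plate median or of vehicle wells; lower values mean less growth of the strain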
Details: S. cerevisiae deletion strains, growth OD

Measured: normalized growth

O=c1c(-c2ccc(O)cc2)coc2cc(O)cc(O)c12
inactive: locus YAL013W, strain DEP1, active compounds read low 1.03 | locus YAL021C, strain ccr4, active compounds read low 1.01 | locus YAL026C, strain drs2, active compounds read low 1.02 | locus YAL030W, strain snc1, active compounds read low 1.01 | locus YAL040C, strain CLN3, active compounds read low 0.968 | locus YBL061C, strain skt5, active compounds read low 1.01 | locus YBR009C, strain hhf1, active compounds read low 1.01 | locus YBR021W, strain FUR4, active compounds read low 1 | locus YBR023C, strain chs3, active compounds read low 1.01 | locus YBR171W, strain sec66, active compounds read low 1.01 | locus YBR229C, strain ROT2, active compounds read low 1.02 | locus YBR231C, strain swc5, active compounds read low 1.01 | locus YBR279W, strain paf1, active compounds read low 1 | locus YCL011C, strain gbp2, active compounds read low 1.01 | locus YCL016C, strain dcc1, active compounds read low 1.01 | locus YCL029C, strain bik1, active compounds read low 1.03 | locus YCL061C, strain MRC1 (second series), active compounds read low 1 | locus YCL061C, strain MRC1, active compounds read low 1 | locus YCL069W, strain vba3, active compounds read low 1.02 | locus YCR088W, strain abp1, active compounds read low 1.02 | locus YDL005C, strain med2, active compounds read low 1 | locus YDL035C, strain GPR1, active compounds read low 1.07 | locus YDL040C, strain nat1, active compounds read low 1.01 | locus YDL074C, strain BRE1, active compounds read low 1.14 | locus YDL101C, strain DUN1, active compounds read low 1.03 | locus YDL185W, strain tfp1, active compounds read low 1.02 | locus YDL192W, strain arf1, active compounds read low 1.04 | locus YDR001C, strain nth1, active compounds read low 1.01 | locus YDR069C, strain doa4, active compounds read low 1.01 | locus YDR101C, strain arx1, active compounds read low 1 | locus YDR137W, strain rgp1, active compounds read low 0.983 | locus YDR150W, strain NUM1, active compounds read low 0.996 | locus YDR159W, strain sac3, active compounds read low 1.02 | locus YDR162C, strain NBP2, active compounds read low 1.04 | locus YDR195W, strain ref2 1.03 | locus YDR297W, strain sur2, active compounds read low 1.01 | locus YDR318W, strain mcm21, active compounds read low 1.02 | locus YDR334W, strain swr1, active compounds read low 0.989 | locus YDR335W, strain msn5, active compounds read low 1.02 | locus YDR363W, strain ESC2, active compounds read low 0.994 | locus YDR388W, active compounds read low 1.03 | locus YDR392W, strain spt3, active compounds read low 0.989 | locus YDR502C, strain sam2, active compounds read low 1.02 | locus YEL003W, strain gim4, active compounds read low 1.01 | locus YEL037C, strain rad23, active compounds read low 1.01 | locus YEL061C, strain CIN8 (second series), active compounds read low 1.01 | locus YER002W, strain NOP16, active compounds read low 0.996 | locus YER015W, strain faa2, active compounds read low 1.01 | locus YER016W, strain bim1, active compounds read low 1.01 | locus YER110C, active compounds read low 1.04 | locus YER111C, strain swi4, active compounds read low 1.03 | locus YER155C, strain BEM2 (second series), active compounds read low 1.02 | locus YER155C, strain BEM2, active compounds read low 1.03 | locus YER167W, strain BCK2, active compounds read low 1.03 | locus YFR010W, strain ubp6, active compounds read low 0.995 | locus YGL078C, strain dbp3, active compounds read low 1.03 | locus YGL086W, strain mad1, active compounds read low 1.01 | locus YGL167C, strain pmr1, active compounds read low 1.01 | locus YGL173C, strain kem1, active compounds read low 1.01 | locus YGL227W, strain vid30, active compounds read low 1.01 | locus YGL240W, strain doc1, active compounds read low 1.01 | locus YGL248W, strain PDE1, active compounds read low 1.07 | locus YGL253W, strain hxk2, active compounds read low 1 | locus YGR078C, strain PAC10, active compounds read low 1.06 | locus YGR135W, strain pre9, active compounds read low 1.05 | locus YGR252W, strain gcn5, active compounds read low 0.958 | locus YHR013C, strain ard1, active compounds read low 1.03 | locus YHR027C, strain rpn1, active compounds read low 1.01 | locus YHR030C, strain SLT2, active compounds read low 0.984 and 1.04 | locus YHR079C, strain IRE1 (second series), active compounds read low 1.02 | locus YHR079C, strain IRE1, active compounds read low 1.01 | locus YHR094C, strain hxt1, active compounds read low 1.04 | locus YHR129C, strain ARP1, active compounds read low 1.05 | locus YHR142W, strain chs7, active compounds read low 0.991 | locus YHR200W, strain rpn10, active compounds read low 1.02 | locus YIL066C, strain RNR3, active compounds read low 1.05 | locus YIL073C, strain SPO22, active compounds read low 1.13 | locus YIL125W, strain kgd1, active compounds read low 1.03 | locus YIR030C, strain dcg1, active compounds read low 1.03 | locus YJL092W, strain hpr5, active compounds read low 1.01 | locus YJL095W, strain BCK1 (second series), active compounds read low 1.01 | locus YJL095W, strain BCK1, active compounds read low 1.11 and 1.05 | locus YJL115W, strain asf1, active compounds read low 0.999 | locus YJL129C, strain trk1, active compounds read low 0.997 | locus YJL134W, strain LCB3, active compounds read low 1.03 | locus YJL154C, strain vps35, active compounds read low 1 | locus YJL164C, strain tpk1, active compounds read low 0.95 | locus YJL166W, strain qcr8, active compounds read low 1 | locus YJL168C, strain set2, active compounds read low 1.03 | locus YJL187C, strain SWE1 (second series), active compounds read low 1.05 | locus YJL187C, strain SWE1, active compounds read low 1 | locus YJR066W, strain TOR1, active compounds read low 0.999 | locus YKL009W, strain mrt4, active compounds read low 1.04 | locus YKL068W, active compounds read low 1 | locus YKL085W, strain MDH1 (second series), active compounds read low 1.02 | locus YKL085W, strain MDH1, active compounds read low 1.02 | locus YKL160W, strain elf1, active compounds read low 1 | locus YKL190W, strain CNB1, active compounds read low 1.02 | locus YKR001C, strain vps1, active compounds read low 1.03 | locus YKR026C, strain gcn3, active compounds read low 1.02 | locus YKR091W, strain srl3, active compounds read low 1.01 | locus YLL001W, strain dnm1, active compounds read low 1.02 | locus YLL026W, active compounds read low 1.02 | locus YLL041C, strain sdh2, active compounds read low 1 | locus YLR027C, strain aat2, active compounds read low 1.01 | locus YLR039C, strain RIC1, active compounds read low 1.21 | locus YLR058C, strain SHM2, active compounds read low 1.05 | locus YLR102C, strain apc9, active compounds read low 1.03 | locus YLR113W, strain HOG1, active compounds read low 1.07 | locus YLR221C, strain rsa3, active compounds read low 1 | locus YLR258W, strain gsy2, active compounds read low 1.01 | locus YLR262C, strain YPT6 (second series), active compounds read low 1.01 | locus YLR268W, strain sec22, active compounds read low 1.03 | locus YLR320W, strain mms22, active compounds read low 1 | locus YLR342W, strain FKS1, active compounds read low 1.01 | locus YLR357W, strain rsc2, active compounds read low 0.987 | locus YLR370C, strain arc18, active compounds read low 1.01 | locus YLR371W, strain rom2, active compounds read low 1.06 | locus YLR384C, strain iki3, active compounds read low 1.02 | locus YLR418C, strain cdc73, active compounds read low 1.05 | locus YML016C, strain PPZ1, active compounds read low 1.03 | locus YML032C, strain rad52, active compounds read low 1.02 | locus YML120C, strain ndi1, active compounds read low 1.02 | locus YML124C, strain tub3, active compounds read low 1.02 | locus YMR058W, strain fet3, active compounds read low 1.01 | locus YMR078C, strain ctf18, active compounds read low 1.03 | locus YMR125W, strain sto1, active compounds read low 1.01 | locus YMR129W, active compounds read low 1.01 | locus YMR205C, strain PFK2, active compounds read low 1.02 | locus YMR223W, strain ubp8, active compounds read low 1.03 | locus YMR231W, strain pep5, active compounds read low 1 | locus YMR263W, strain SAP30, active compounds read low 1.03 | locus YMR307W, strain GAS1, active compounds read low 1.17 and 0.992 | locus YNL067W, strain RPL9B, active compounds read low 1.03 | locus YNL071W, strain lat1, active compounds read low 1.02 | locus YNL128W, strain TEP1, active compounds read low 1.06 | locus YNL175C, strain NOP13, active compounds read low 1.01 | locus YNL183C, strain NPR1, active compounds read low 0.993 | locus YNL197C, strain WHI3, active compounds read low 1.01 | locus YNL209W, strain ssb2, active compounds read low 0.996 | locus YNL224C, strain SQS1, active compounds read low 1 | locus YNL233W, strain BNI4, active compounds read low 1.08 | locus YNL248C, strain rpa49, active compounds read low 0.999 | locus YNL250W, strain rad50, active compounds read low 1.04 | locus YNL271C, strain bni1, active compounds read low 1.02 | locus YNL298W, strain CLA4, active compounds read low 1.04 | locus YNL307C, strain MCK1, active compounds read low 1.06 | locus YNL322C, strain KRE1 (second series), active compounds read low 1.01 | locus YNL322C, strain KRE1, active compounds read low 0.996 | locus YNR049C, strain mso1, active compounds read low 1.01 | locus YNR052C, strain pop2, active compounds read low 1.05 | locus YOL006C, strain TOP1, active compounds read low 1.26 | locus YOL012C, strain htz1 0.919 | locus YOL147C, strain pex11, active compounds read low 1.01 | locus YOR001W, strain rrp6, active compounds read low 1.01 | locus YOR061W, strain CKA2, active compounds read low 1.04 | locus YOR069W, strain VPS5, active compounds read low 1.03 | locus YOR070C, strain gyp1, active compounds read low 1 | locus YOR080W, strain dia2, active compounds read low 1.01 | locus YOR083W, strain WHI5 (second series), active compounds read low 1.03 | locus YOR083W, strain WHI5, active compounds read low 0.997 | locus YOR106W, strain vam3, active compounds read low 0.977 | locus YOR136W, strain idh2, active compounds read low 1.03 | locus YOR144C, strain elg1, active compounds read low 1.02 | locus YOR184W, strain ser1, active compounds read low 1 | locus YOR231W, strain MKK1, active compounds read low 1.04 | locus YOR265W, strain rbl2, active compounds read low 1.01 | locus YOR270C, strain vph1, active compounds read low 0.982 | locus YOR290C, strain snf2, active compounds read low 0.989 | locus YOR316C, strain cot1, active compounds read low 1.02 | locus YPL051W, strain arl3, active compounds read low 0.989 | locus YPL055C, strain LGE1, active compounds read low 1.08 and 1.02 | locus YPL078C, strain atp4, active compounds read low 1.01 | locus YPL106C, strain sse1, active compounds read low 1.02 | locus YPL240C, strain hsp82, active compounds read low 0.992 | locus YPL241C, strain CIN2, active compounds read low 1 | locus YPL256C, strain CLN2, active compounds read low 1.05 | locus YPR119W, strain clb2, active compounds read low 1.03 | locus YPR141C, strain kar3, active compounds read low 1.02 | locus YPR163C, strain tif3, active compounds read low 1.04 | locus YPR167C, strain met16, active compounds read low 1.03 | strain wtn01, active compounds read low 1.02
